Only some compounds are listed: those with a hit (about 18% of all), similar ones and a draw of the others.
TGFb SMAD3 inh: blocks TGF-b signaling; Potency, µM (highest dose often 46.1 µM), hits mostly inhibitors; 410,000 tested, 1.2% active; HepG2 CAGA-GFP TGF-b/SMAD3 reporter, GFP fluorescence, 18 h; TGF-beta stimulated, 500 pg/mL final; AID 588855; also: nearly all actives have a fitted effect of over 65% in size
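HEPG2 CAGA-GFP cells (1000/well, DMEM with 1% FBS) were pre-incubated 2 h at 37 degrees C, given compound by pin tool, then stimulated with TGF-beta at 500 pg/mL final for 18 h before per-cell GFP fluorescence imaging.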
IL1B secr inh: inflammasome signaling inhibition, IL-1 beta readout; THP-1 LPS/ATP IL-1B secretion, AlphaLISA, 16 h; stronger effect = lower value; activity change, % at 57.5 µM; 360,000 tested, 4.7% active; AID 743279; in the data active = activity change below about -50%; inconclusive = mostly about -30% to -49%
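THP-1 cells pretreated 1 hr with compounds (up to 57.5 uM final), then stimulated with LPS (250 ng/mL final) plus ATP (1.25 mM final); secreted IL-1B measured by AlphaLISA after 16 hr, decreased signal indicating inhibition.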
TDP1 cell noCPT: qHTS for Inhibitors of human tyrosyl-DNA phosphodiesterase 1 (TDP1): qHTS in cells in absence of CPT; Potency, µM (highest dose often 46.2 µM), hits mostly inhibitors; 420,000 tested, 15% active; DT40 Tdp1-/- hTDP1 cells, no CPT, ATP luminescence, 48 h; also: nearly all actives have a fitted effect of over 55% in size
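Cells were dispensed at 400 per well, compounds added by pin tool, plates incubated ≥48 hr at 37 °C, then CellTiter-Glo added for 30 min at room temperature before luminescence reading. Line: DT40 Tdp1-/- complemented with hTDP1; camptothecin omitted.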
TDP1 inh: inhibitors of human tyrosyl-DNA phosphodiesterase TDP1; recombinant TDP1, AlphaScreen DNA substrate cleavage; 350,000 tested, 0.28% active; AID 485290; Potency, µM (doses to about 130 µM), hits mostly inhibitors; also: nearly all actives have a fitted effect of over 40% in size
Target sequence (Q9NUW8 whole entry, looked up): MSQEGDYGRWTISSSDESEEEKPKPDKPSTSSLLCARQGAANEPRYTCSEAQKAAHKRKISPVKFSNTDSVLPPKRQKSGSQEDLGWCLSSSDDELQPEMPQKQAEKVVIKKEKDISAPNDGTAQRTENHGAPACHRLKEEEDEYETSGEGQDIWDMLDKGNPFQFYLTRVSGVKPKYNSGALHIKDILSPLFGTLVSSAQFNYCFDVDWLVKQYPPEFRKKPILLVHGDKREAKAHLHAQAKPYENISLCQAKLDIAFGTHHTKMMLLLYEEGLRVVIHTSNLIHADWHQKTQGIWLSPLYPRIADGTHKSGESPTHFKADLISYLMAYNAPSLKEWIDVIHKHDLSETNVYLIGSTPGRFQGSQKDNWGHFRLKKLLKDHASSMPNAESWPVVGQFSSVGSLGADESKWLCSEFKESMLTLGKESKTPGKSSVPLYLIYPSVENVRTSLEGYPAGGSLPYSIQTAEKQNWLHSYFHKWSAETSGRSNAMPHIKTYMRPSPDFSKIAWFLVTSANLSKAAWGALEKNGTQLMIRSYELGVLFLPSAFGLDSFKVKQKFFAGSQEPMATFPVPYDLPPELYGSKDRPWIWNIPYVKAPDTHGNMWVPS
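Recombinant human Tdp1 (E. coli-expressed, 1 nM final) preincubated with compounds 15 min at room temperature, then 5'-biotin/3'-phosphotyrosine-FITC DNA substrate (15 nM final) added for 5 min. AlphaScreen beads (10 ug/ml final) added 10 min; cleavage lowers signal.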
TDP1 cell CPT: DT40-hTDP1 cell growth loss with CPT. 420,000 tested, 12% active. AID 686979. Potency, µM (doses to about 46.2 µM), actives largely listed as inhibitors. chicken DT40 Tdp1-/-;hTDP1 cells + 20 nM CPT, ATP luminescence, 48 h; also: nearly all actives have a fitted effect of over 55% in size
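Chicken DT40 Tdp1-/- cells stably complemented with human TDP1 were seeded at 400 cells/well in medium containing 20 nM camptothecin, exposed to pin-transferred compounds, and grown at 37 °C for at least 48 hr. Viability was read as ATP luminescence.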
HepG2 tox: kills HepG2 cells in TGF-b inhibitor counter-screen; HepG2 CAGA-GFP viability, ATP luminescence, 18 h; Potency, µM (doses to about 46.1 µM), usual class: cytotoxic; 410,000 tested, 0.76% active
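HepG2 CAGA-GFP cells (1000/well, DMEM with 1% FBS) received compound, then TGF-beta at 500 pg/mL final, and were incubated 18 hours at 37 degrees C. Viability was read by CellTiter-Glo luminescence. Media-only wells were set as complete cell-killing and DMSO as no toxicity.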
Of the large screens only hits and unclear results are named; the others gave an inactive call; ! = not confirmed by another sample. Unless noted, calls follow the shape of the dose curve; as a rule, active = well fitted curve in the direction sought with a large enough effect; inconclusive = small, poorly fitted or top-dose-only effect, or another doubt; inactive = no such curve, though single readings can be large; an effect the other way counts as inactive or inconclusive.

NC(N)=NS(=O)(=O)c1ccc(N/C=C/C(=O)c2ccc(Cl)c(Cl)c2)cc1	TDP1 cell noCPT inconclusive, TDP1 cell CPT inconclusive (no result: TDP1 inh)
Cn1cnnc1SCC(=O)Nc1nc(-c2ccccc2)cs1	TDP1 cell noCPT inconclusive, TDP1 inh 35.5µM
COc1cccc(CNC(=O)C2CCN(C(=O)c3sccc3-n3cccc3)CC2)c1	none (no result: TGFb SMAD3 inh, IL1B secr inh)
CN1CCN(c2cc3c(c4c2[nH]c2ccccc24)C(=O)CC(C)(C)C3)CC1	TGFb SMAD3 inh inconclusive, IL1B secr inh -65, TDP1 cell noCPT 16µM, TDP1 cell CPT inconclusive, HepG2 tox 11µM
CN(C)C(CNC(=O)CCc1c[nH]c2ccccc12)c1ccccc1 (stereo not given)	IL1B secr inh inconclusive (no result: TDP1 inh)
CC1CCC(NC(=O)c2cccc(S(=O)(=O)N3CCN(c4ccc(F)cc4)CC3)c2)CC1 (stereo not given)	TDP1 cell noCPT 9.2µM, TDP1 cell CPT inconclusive
CC(C)=CCC/C(C)=C/CNC(=O)CC1C[C@H](C(=O)N2CCOCC2)[C@@]2(C)c3[nH]c4ccccc4c3CCN2C1=O (stereo not given in full)	TGFb SMAD3 inh inconclusive, IL1B secr inh inconclusive, TDP1 cell noCPT 12µM, TDP1 cell CPT 13µM
CC(C)C[C@H]1CN(CCCC[C@@H]2CNC(=O)C(=O)N2Cc2ccccc2)C(=O)C(=O)N1CCc1ccccc1	TDP1 cell noCPT inconclusive (no result: TGFb SMAD3 inh, TDP1 inh, HepG2 tox)
c1ccc(Cn2nnnc2C(c2ccncc2)N2CCOCC2)cc1 (stereo not given)	none
OCCCNc1nc(-c2ccc(Cl)cc2)nc2ccccc12	TGFb SMAD3 inh inconclusive, TDP1 cell noCPT inconclusive (no result: TDP1 inh)
CCc1cccc(NC(=O)c2cc3c(=O)[nH]c4ccccc4c3n2C)c1	TDP1 cell noCPT 18µM, TDP1 cell CPT inconclusive (no result: IL1B secr inh)
COc1cc(OC)c(NC(=S)Nc2cccc(C)c2)cc1Cl	TDP1 cell noCPT 9.2µM
CCc1nc2c(OCc3ccc(C#N)cc3)cccn2c1N(C)C(=O)C(C)C	TDP1 cell noCPT inconclusive, TDP1 cell CPT inconclusive (no result: TDP1 inh)
CCOC(=O)CC1(NC(=O)c2cc(COc3cccc(OC)c3)on2)CCCCC1	TGFb SMAD3 inh inconclusive, TDP1 cell noCPT 10.3µM, TDP1 cell CPT 23.1µM
COc1cccc(CNC(=O)c2ccccc2C(=O)NC(C)(C)C(=O)NCc2cccc(OC)c2)c1	none
Cc1cccc(C(C)C)c1NC(=O)c1ccc2c(c1)CCCN2S(C)(=O)=O	TDP1 cell CPT inconclusive (no result: IL1B secr inh)
CCOc1cccc(C2C=C(c3ccc4c(c3)OCO4)NC(c3ccc(Cl)cc3)N2)c1O (stereo not given)	TGFb SMAD3 inh inconclusive, TDP1 cell noCPT 13µM, TDP1 cell CPT 10µM (no result: IL1B secr inh)
O=S1(=O)CCOC[C@H](CC2CCCCC2)N1Cc1ccc(Cl)cc1	TGFb SMAD3 inh inconclusive, TDP1 cell noCPT 3.55µM, TDP1 cell CPT 2.82µM (no result: TDP1 inh)
COc1cccc(CCNC(=O)c2c(O)nc3cc(C)ccn3c2=O)c1	none (no result: IL1B secr inh)
Cc1ccc(/C=C/c2onc(C)c2S(=O)(=O)N2CCC(C(=O)Nc3ccc(C)c(N(C)C)c3)CC2)cc1	TGFb SMAD3 inh inconclusive, TDP1 cell noCPT 9.2µM, TDP1 cell CPT 8.2µM (no result: IL1B secr inh)
CC1=NN(c2nc3ccccc3[nH]2)C(=O)C1Cc1ccccc1 (stereo not given)	TGFb SMAD3 inh inconclusive, TDP1 cell noCPT 1.3µM, TDP1 cell CPT 1µM
COc1cccc(NC(=O)CCC2CCN(C(=O)c3ccc(C(C)=O)s3)CC2)c1	none
CCCCCCCCCCOC(=O)Cn1c(COc2ccccc2C)[n+](C)c2ccccc21	TGFb SMAD3 inh inconclusive, IL1B secr inh -96.6, TDP1 cell noCPT 1.03µM, TDP1 cell CPT 1.64µM (no result: TDP1 inh)
COC(=O)c1c(Cl)c2n3ccccc3c(C)c(-c3ccccc3)c-2c1C(=O)OC	TDP1 cell noCPT 23.1µM, TDP1 cell CPT inconclusive
O=c1[nH]c(Sc2ccc([N+](=O)[O-])cc2[N+](=O)[O-])nc2ccccc12	TGFb SMAD3 inh 14.1µM, TDP1 cell noCPT 13µM, TDP1 cell CPT 3.26µM, HepG2 tox 11.2µM (no result: TDP1 inh)
C=CC[N@@+]12CC[C@@]34c5ccccc5N5/C=C6/[C@H]7C[C@H]8[C@@]9(CC[N@@+]8(CC=C)C/C7=C/CO)c7ccccc7N(/C=C(/[C@@H](C[C@@H]31)/C(=C\CO)C2)[C@H]54)[C@@H]69	none (no result: TGFb SMAD3 inh, IL1B secr inh, TDP1 inh, HepG2 tox)
COc1cccc2oc3cc(C#Cc4ccccn4)ccc3c(=O)c12	IL1B secr inh -55, TDP1 cell noCPT inconclusive, TDP1 cell CPT inconclusive (no result: TDP1 inh)
COc1ccc(-c2noc(C3CCCN(C(=O)c4ccccc4)C3)n2)cc1 (stereo not given)	TDP1 cell noCPT inconclusive, TDP1 cell CPT inconclusive
CC1=C(C(=O)N(C(C)C)C(C)C)CC(CC(=O)NC2CCCC2)C(=O)N1CCC1=CCCCC1 (stereo not given)	TGFb SMAD3 inh inconclusive, IL1B secr inh inconclusive, TDP1 cell noCPT 23µM, TDP1 cell CPT inconclusive (no result: TDP1 inh)
Oc1ccc2ccccc2c1C=NC12CN3CCN(CN(C3)C1)C2	TGFb SMAD3 inh inconclusive, TDP1 cell noCPT inconclusive, TDP1 cell CPT 13µM
COC(=O)c1ccc(Nc2nnc(-c3ccc(C)c(S(=O)(=O)N4CCN(C)CC4)c3)c3ccccc23)cc1	TDP1 cell noCPT 23µM, TDP1 cell CPT inconclusive (no result: IL1B secr inh, TDP1 inh)
CC1CN(c2ccc([N+](=O)[O-])cc2C#N)CC(C)O1 (stereo not given)	none
Cn1c(C=O)c(C#Cc2ccccc2)c2ccccc21	TGFb SMAD3 inh inconclusive, TDP1 cell noCPT 23µM, TDP1 inh 20µM, TDP1 cell CPT inconclusive
O=C1CCCc2c1oc1c2CCCC1	none (no result: TDP1 inh)
CCc1ccc(CN2CCC(C(=O)Nc3cccc(-c4nnc(C)s4)c3)CC2)o1	TGFb SMAD3 inh inconclusive, TDP1 cell CPT inconclusive
COc1ccc(CNC(=O)C2Cc3c(-c4ccccc4)ccnc3O2)cc1OC (stereo not given)	TDP1 cell noCPT inconclusive, TDP1 cell CPT inconclusive (no result: TDP1 inh)
O=C(CSc1oc(-c2cccs2)nc1S(=O)(=O)c1ccccc1)Nc1ccc(F)cc1	TDP1 cell noCPT inconclusive, TDP1 cell CPT 16µM (no result: IL1B secr inh)
CCOc1ccc(NC(=O)c2cc3n(n2)C(C(F)(F)F)CC(c2ccco2)N3)cc1 (stereo not given)	none
Cc1ccc(C(OCC(O)CNC(CO)C(O)c2ccc([N+](=O)[O-])cc2)c2ccccc2)cc1 (stereo not given)	TGFb SMAD3 inh inconclusive, IL1B secr inh -84, TDP1 cell noCPT 15µM, TDP1 cell CPT inconclusive (no result: TDP1 inh)
Oc1ccccc1/C=N/Nc1nn[nH]n1	none
CN1C(C)(C)CC(=NO)CC1(C)C	none (no result: TDP1 inh)
O=C(CN(C(=O)c1csnn1)c1ccc2c(c1)OCCO2)NCc1ccc(F)cc1	none
CC(NCC(O)COCc1ccc(Cl)cc1)c1ccccc1 (stereo not given)	IL1B secr inh -59, TDP1 cell noCPT inconclusive, TDP1 cell CPT inconclusive

Assay outcomes deposited in PubChem BioAssay by National Center for Advancing Translational Sciences (NCATS).
